{
  "source": "PubChem BioAssay (NCI)",
  "note": "The panel holds about 83,000 compounds, 20% with a hit somewhere; the sample as a whole holds those more often.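 Single-dose data. Exposure time 48 hours. Values below 10 considered active.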 Active and inactive are the calls of the source.",
  "data": [
    {"test_system": "CCRF-CEM leukemia", "experiment": "NCI-60 one-dose screen, 48 h (100 = growth as untreated, 0 = no growth, -100 = all killed)", "conditions": "10 µM unless noted", "values": [
      {"compound": "CCCCCCCCN(CCCCCCCC)C(=O)CCl", "growth": "-33.4% (active)"},
      {"compound": "O=C(Nc1ccc(-n2ccc3c(NC(=O)c4ccccc4)nccc32)cc1)c1ccc(N2CCOCC2)c(C(F)(F)F)c1", "growth": "26.9% (inactive)"},
      {"compound": "O=C1/C(=C/c2ccccc2)SC(=Nc2ccccc2)N1Nc1ccccc1", "growth": "6.81% (active)"},
      {"compound": "C[N+](C)(C)CC(=O)N/N=C\\c1ccco1", "growth": "100% (inactive)"},
      {"compound": "CC(C)CCSc1nc(-c2ccc(F)cc2)c(C#N)c(N2CCN(C)CC2)n1", "growth": "78.9% (inactive)"},
      {"compound": "CC(=O)Oc1c(Cl)c(Cl)c(Cl)c(Cl)c1Cl", "growth": "83.2% (inactive)"},
      {"compound": "CN(C)c1nc(-c2cccs2)n2nc(-c3ccc(Cl)cc3)cc2n1", "growth": "73.8% (inactive)"},
      {"compound": "COc1nccc2c(Sc3ccccc3)nc(N)nc12", "growth": "97.7% (inactive)"},
      {"compound": "c1cn2cc(-c3ccc4ncn(C5CCCCC5)c4c3)nc(-c3ccc4c(c3)ncn4C3CCCCC3)c2n1", "growth": "4.28% (active)"},
      {"compound": "CCc1onc(-c2ccc(OC)cc2)c1-c1ccccc1OCCN(CC)CC", "growth": "75.6% (inactive)"},
      {"compound": "CCN(CCC#N)c1ccccc1", "growth": "93.6% (inactive)"},
      {"compound": "S=C(S)Oc1cccc2cccnc12", "growth": "103% (inactive)"},
      {"compound": "COc1ccccc1CNCCCN1C(=O)c2ccc3c4c(ccc(c24)C1=O)C(=O)N(CCCNCCCN)C3=O", "growth": "7.88% (active)"},
      {"compound": "CC(C)c1ccc(-c2cnc3nonc3n2)cc1", "growth": "1.81% (active)"},
      {"compound": "CN1CCCN(CCNc2nccc(-c3c(-c4cccc(O)c4)nc4sccn34)n2)S1(=O)=O", "growth": "31.3% (inactive)"},
      {"compound": "COc1ccccc1CNCCCN1C(=O)c2ccc3c4c(ccc(c24)C1=O)C(=O)N(CCCCNCCCN)C3=O", "growth": "2.26% (active)"},
      {"compound": "CCC(=O)OCc1ccc(OC)cc1", "growth": "99.4% (inactive)"},
      {"compound": "COc1ccc2[nH]cc(C3(c4c[nH]c5ccc(OC)cc45)C(=O)Nc4ccc(F)cc43)c2c1", "growth": "15.4% (inactive)"},
      {"compound": "CN1C(=O)NC(Cc2c[nH]c3c(Cl)cccc23)C1=O", "note": "(stereo not drawn)", "growth": "113% (inactive)"},
      {"compound": "NC(N)=N/N=C/c1ccc(Cl)cc1", "growth": "71% (inactive)"},
      {"compound": "CC(C)(c1ccccc1)c1cc(O)c(C(C)(C)c2ccccc2)cc1O", "growth": "15.3% (inactive)"},
      {"compound": "COc1cc(-c2nn(C(=O)NCCN3CCN(C)CC3)cc2-c2ccncc2)ccc1Cl", "growth": "88.8% (inactive)"},
      {"compound": "CCCCCCCCCCCCCCCCCC(=O)[O][Sn]([CH2]CCC)([CH2]CCC)[CH2]CCC", "growth": "1.06% (active)"},
      {"compound": "CC(C)c1nc2ccccc2n1CC(=O)N/N=C/c1cccc(O)c1", "growth": "94.9% (inactive)"},
      {"compound": "O=C(Nc1ccc(Cl)cc1)c1cc(-c2ccc(Cl)cc2)c2sc(=O)[nH]c2n1", "growth": "5.46% (active)"},
      {"compound": "Oc1ccc(-c2nnc3c4[nH]ccc4ncn23)cc1", "growth": "108% (inactive)"},
      {"compound": "Cc1nc(N)nc2c1CCC(Nc1ccccc1)S2", "note": "(stereo not drawn)", "growth": "90.9% (inactive)"},
      {"compound": "NNC(=O)CSc1nc2scc(-c3ccccc3)c2c(=O)n1-c1ccccc1", "growth": "106% (inactive)"},
      {"compound": "COC(=O)C(Br)(C(=O)OC)C(Br)C(Br)C(Br)c1ccccc1", "note": "(stereo not drawn)", "growth": "0.438% (active)"},
      {"compound": "COc1cnc2c(c1)C(=O)c1c-2n(CCCN2CCN(C)CC2)c(=O)c2cc(Cl)ccc12", "growth": "-14.6% (active)"},
      {"compound": "COc1cc([N+](=O)[O-])cc(OC)c1OC", "growth": "105% (inactive)"},
      {"compound": "O=c1oc2ccccc2cc1-c1cc(-c2ccc(-c3cc(-c4cc5ccccc5oc4=O)nc(-c4cc5ccccc5oc4=O)c3)cc2)cc(-c2cc3ccccc3oc2=O)n1", "growth": "92.9% (inactive)"},
      {"compound": "CCCCCCCOc1cccc(/C=C2\\N=C3SCCCN3C2=O)c1", "growth": "111% (inactive)"},
      {"compound": "CN(C)c1ccc(C2(Cl)c3ccccc3N(C)c3ccccc32)cc1", "growth": "27.7% (inactive)"},
      {"compound": "O=C(Nc1cccc(-n2ccc3c(NC(=O)c4ccccc4)nccc32)c1)c1ccc(N2CCOCC2)c(C(F)(F)F)c1", "growth": "15.7% (inactive)"},
      {"compound": "Fc1ccc(-c2nc(-c3ccc(-c4nc5ccc(F)cc5[nH]4)cc3)no2)cc1", "growth": "74.9% (inactive)"},
      {"compound": "Clc1ccc(C2=NN[C@H](c3cn(-c4ccccc4)nc3-c3ccccc3)C2)cc1", "growth": "78.3% (inactive)"},
      {"compound": "CNC1=C([N+](=O)[O-])C(c2ccccc2O)C(C#N)=C(c2cccs2)O1", "note": "(stereo not drawn)", "growth": "85.4% (inactive)"}
    ]}
  ]
}
